Assay results published in PubChem BioAssay AID1259343 (VanderVen Lab, College of Veterinary Medicine, Cornell …, 2017).
Among all 6,200 compounds or so, about 2,900 (47%) were called active. So high a share suggests a set chosen from earlier hits. The list shows a part of the results. Values without a mark were called inactive. Rule as the data show it: active = inhibition above about 50%; inactive = the rest.

assay: Mycobacterium tuberculosis growth inhibition, primary screen (AID 1259343); details: inhibition: at 10 µM, hits give high values; outcome: 10 uM

Row | Structure (SMILES) | inhibition
1 | Cn1c(=NN=Cc2ccccc2C(F)(F)F)sc2ccccc21 | -39.7%
2 | O=C(OCc1cc(-c2ccc(F)cc2F)on1)C1CC1 | 38.6%
3 | Cn1c(=NN=Cc2ccc(OC(F)F)cc2)sc2ccccc21 | -24.6%
4 | O=C(NCCc1ccc(Cl)cc1)N1CCN(c2ccccc2)CC1 | 13.3%
5 | CN(C)c1ccc(CNC(=O)c2ccc3c(c2)CCCC3)cc1 | -5.89%
6 | CN1CCC(CNc2ccc3ncc(-c4cccc(OC(F)(F)F)c4)n3n2)CC1 | 44.6%
7 | O=C(Nc1ccc2c(c1)Cc1ccccc1-2)C1CCCO1 (stereo unspecified) | 81.9% (active)
8 | N#CC1=C(N)SC(N)=C(C#N)C1c1ccc(-c2ccccc2)cc1 | 14.3%
9 | CCc1c(C)nc(-n2nc(C)cc2NC(=O)c2ccccc2C)[nH]c1=O | 12.6%
10 | C#CCCCCCCCCCCCC(O)CC(O)COC(C)=O (stereo unspecified) | 93.3% (active)
11 | O=c1cccnn1CCNS(=O)(=O)c1ccc(Cl)s1 | 99.9% (active)
12 | S=c1oc(-c2cccc(Cl)c2)nn1CN1CCC(c2nnc3ccccn23)CC1 | 22.7%
13 | CN1CCc2c(sc(NC(=O)CS(=O)(=O)c3ccccc3)c2-c2nc3ccccc3s2)C1 | 25.4%
14 | COc1ccc(C(C)NCC(O)COc2ccc(Cl)cc2Cl)cc1F (stereo unspecified) | 41.6%
15 | COc1cccc(-c2ccnc3[nH]n(-c4ccccc4)c(=O)c23)c1 | 46.4%
16 | COc1ccc(Cl)cc1C(=O)Nc1cc(-c2cccs2)nn1-c1nc(C)cc(=O)[nH]1 | 96.4% (active)
17 | c1nc(Nc2ccc3c(c2)OCCO3)c2c3c(sc2n1)CCCC3 | -26.9%
18 | CC1NC(=S)N(c2cccc(Oc3ccncc3)c2)C1=O (stereo unspecified) | 11.8%
19 | COc1ccc(-c2noc(CN3CCCC(OCc4ccccn4)C3)n2)cc1 (stereo unspecified) | 50.2% (active)
20 | O=C(Oc1ccc2ccccc2c1)c1cccs1 | 86.7% (active)
21 | NC(=S)NN=Cc1ccc(C2C=CCC2)s1 (stereo unspecified) | 84.9% (active)
22 | Cc1cccc(-c2nnc(C(C)Oc3ccccc3C#N)o2)c1 (stereo unspecified) | 23.4%
23 | CC(C)c1ccc(/C=N\Nc2ncnc3nc[nH]c23)cc1 | 58.7% (active)
24 | CCn1cc(CN2CCC(C(=O)Nc3ccc(Oc4ccccc4F)cc3)CC2)cn1 | inactive
25 | C=CC[C@@H]1CC=C[C@@H](C)N1C(=O)c1cc(COc2ccc3sc(C)nc3c2)on1 | -45.8%
26 | C(=Nn1c(-c2cccs2)csc1=Nc1ccccc1)c1ccccn1 | -1.25%

Row | Structure (SMILES) | inhibition
27 | CC(C)Oc1cccc(C(=O)C2CCCN(C(=O)/C=C/c3cccs3)C2)c1 (stereo unspecified) | -2.95%
28 | Cc1nc(-c2cccc(F)c2)nc(N2CCNCC2)c1Cc1ccccc1 | 66.1% (active)
29 | COc1ccc(Oc2cnn(-c3ccc(Cl)cc3)c(=O)c2Nc2ccc(C(=O)O)cc2)cc1 | 28%
30 | Cc1nc(SCc2ccc(C(=O)O)cc2)nc(N2CCN(C/C=C/c3ccccc3)CC2)c1C | 5.19%
31 | COc1ccc(N=Cc2c(NCCO)nc3c(C)cccn3c2=O)cc1 | 75.7% (active)
32 | N#CC1(NC(=O)c2ccc(-c3nc(C4CC4)no3)cc2)CCSC1 (stereo unspecified) | 80.6% (active)
33 | CCOC(=O)N1CCN(C(=O)CCc2ccc(-c3ccc(OC)cc3)n2-c2ccc(SC)cc2)CC1 | 13.6%
34 | O=C(CCS(=O)(=O)c1ccccc1F)Nc1ccc(I)cc1 | 80.2% (active)
35 | CCOc1cccc(OCCCOc2ccc(Cl)cc2C)c1 | 82.3% (active)
36 | C=CCOc1ccccc1CN(C(=O)CCl)c1ccc2c(c1)OCCO2 | 37.2%
37 | CCc1c(C)nc(-n2nc(C)cc2NC(=O)Cc2ccc(OC)c(OC)c2)[nH]c1=O | 101% (active)
38 | O=C(NCC1COc2ccccc2O1)N1CCN(c2ccc(F)cc2)CC1 (stereo unspecified) | 26.7%
39 | Nc1[nH]n(-c2ccccc2)c(=O)c1N=Nc1cccc2ccccc12 | 56.7% (active)
40 | Cc1nnc2n1N=CC=C(c1ccccc1)S2 | 54.6% (active)
41 | CCCCC(CC)CN=C(N)NC(N)=NCCCCCCN=C(N)NC(N)=NCC(CC)CCCC (stereo unspecified) | 94.5% (active)
42 | CCCCCCNC(=O)n1cc(F)c(=O)[nH]c1=O | 97% (active)
43 | COc1cccc(-c2ccccc2NC(=O)C2CCN(Cc3cccc4cccnc34)CC2)c1 | inactive
44 | Cc1cc(Br)c2c(c1)C1(OCCO1)C(=O)N2 | -4.59%
45 | N#Cc1ccc(NC(=O)NCc2cccs2)cc1Cl | 48.4%
46 | Cc1cc(=O)[nH]c(-n2nc(C)cc2NC(=O)c2ccc(-c3ccccc3)cc2)n1 | 100% (active)
47 | Oc1ccc(Nc2nc3nonc3nc2Nc2cccc(Br)c2)cc1 | 49.2%
48 | C(=NOCc1ccc(CON=Cc2ccccc2)cc1)c1ccccc1 | 16.2%
49 | COC(=O)c1ccc2c(c1)S(=O)(=O)N(C1CCCCC1C)C2=O (stereo unspecified) | 81.4% (active)
50 | O=c1c(Cl)c(NCC2CCC2)cnn1-c1ccc(Cl)cc1 | 58% (active)
51 | NC(=O)c1cc2c(cc1-c1cccc(C(F)(F)F)c1)OCO2 | 22.9%
